# Screening data from PubChem.
# Shn3 3UTR inh: reduction of Shn3 3'UTR firefly luciferase signal, primary screen, Schnurri-3 inhibitor project, cell-based, Clone20 osteoblasts, set 2 | 360,000 compounds, 0.52% hits | AID 588674, 2011 | inhibition, % at 12.5 µM | Clone20 osteoblast Shn3 3'UTR firefly luciferase, 24 h;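 active means mean inhibition of at least 75% with every replicate also reaching 75%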
# 697 NFkB inh: inhibitors of PMA/ionomycin-induced NF-kB reporter, 697 cells, primary screen, B-cell NF-kB inhibitor project, cell-based, luminescence, uHTS; inhibition, % at 4 µM; 330,000 compounds, 0.33% hits; 697 B-cell NF-kB luciferase reporter, 16 h; in the data active means inhibition above about 35%
# TAG inh: inhibitors of triacylglycerol accumulation, primary screen, cell-based, uHTS, fluorescence, H9c2; 230,000 compounds, 0.66% hits; inhibition, % at 12.5 µM; H9c2 cells, Nile Red lipid (TAG) fluorescence; cells loaded with 200 µM oleic acid;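 active means pattern-corrected inhibition of lipid staining of at least 50% with the nuclear-stain viability signal not falling by more than 50%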
# Gli-Sufu block: Gli-Sufu pathway antagonists, primary screen, luciferase luminescence, Sufu-KO-LIGHT cells, uHTS. inhibition, % at 5 µM. 340,000 compounds, 0.74% hits. AID 588413, 2011. Sufu-KO-LIGHT fibroblasts, Gli luciferase reporter luminescence;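 active means inhibition above about 55%, limit read from the data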
# aSyn UTR inh: MLPCN primary screen, SNCA 5' untranslated region. 300,000 compounds, 0.82% hits. inhibition, % (tested at 7.5 µM). alpha-synuclein 5'UTR reporter, inhibitor activity; in the data active means inhibition above about 60%;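 further: H4 neuroglioblastoma cells stably carrying SNCA 5'UTR luciferase fusion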
# Jurkat NFkB inh: inhibitors of induced NF-kB luciferase reporter, primary screen, TCR NF-kB activation inhibitor project, cell-based, luminescence, uHTS. Jurkat, PMA/ionomycin-induced NF-kB luciferase reporter. inhibition, % at 4 µM. 330,000 compounds, 0.53% hits. AID 435003, 2010; in the data active means inhibition above about 50%
# Jurkat NFkB conf: PMA/ionomycin-induced NF-kB reporter inhibitors, Jurkat retest, confirmation, T-cell NF-kB inhibitor project, cell-based, luminescence, single concentration; 2,700 compounds, 27% hits; shares compounds with Jurkat NFkB inh; inhibition, % at 4 µM; Jurkat NF-kB luciferase, 16 h; AID 435020, 2010;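 active means inhibition reaching about 45% at 4 µM in either replicate, limit read from the data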
# Hits are given with their value; i = inactive; nt = not tested or not shown. A selection: hits, their analogues and other compounds. The true share with any hit is near 2.3%.
SMILES,Shn3 3UTR inh,697 NFkB inh,TAG inh,Gli-Sufu block,aSyn UTR inh,Jurkat NFkB inh,Jurkat NFkB conf
CC(=O)c1cccc(NC(=O)NC2CCCCCCC2)c1,i,i,i,i,i,i,nt
CC(C)(C)c1ccc(CC(=O)N2CCC2(C)C(=O)Nc2ccc(F)cc2F)cc1 (stereo not drawn),i,nt,i,nt,nt,nt,nt
COC(=O)C1Cc2c([nH]c3ccccc23)CN1 (stereo not drawn),i,i,i,i,i,53,i
Fc1ccc(-c2cc(C(F)(F)F)nc(-n3cccn3)n2)cc1,i,i,i,i,i,i,nt
CN1CCc2c(sc3c2C(=O)NC(c2ccco2)N3)C1 (stereo not drawn),i,i,nt,i,i,i,nt
CCOC(=O)[C@H]1[C@H]2COc3ccc(C)cc3[C@@H]2N2C(=O)c3ccccc3NC(=O)[C@@]12C,i,i,i,i,nt,i,nt
COc1ccccc1-c1cc(C(F)(F)F)nc(S(C)(=O)=O)n1,96.5,i,i,i,i,i,nt
CC(=O)Nc1ccc(S(=O)(=O)N2CCCc3ccccc32)cc1,i,i,nt,i,i,63.5,i
CCOc1ccc2nc(C)cc(Nc3cccc([N+](=O)[O-])c3)c2c1,i,i,nt,i,i,77,i
COc1ccc(CNC(=O)C[C@H]2C[C@H](C(=O)N3CCCCC3)[C@@]3(C)c4[nH]c5cc(CCC(=O)N(C)C)ccc5c4CCN3C2=O)cc1OC,i,i,i,i,nt,nt,nt
O=S(=O)(c1ccc(Cl)cc1)N1CCCc2ccccc21,i,i,i,i,i,i,nt
O=C(NCCCN1CCOCC1)c1cc(-c2ccc(Cl)c(Cl)c2)on1,i,i,nt,i,i,i,nt
COc1ccccc1-c1cc(C(F)(F)F)nc(S(=O)(=O)CCCC(=O)Nc2cc(C)on2)n1,96.7,i,i,i,i,i,nt
O=C(N/N=C/c1ccc[nH]1)c1ccccc1OCc1ccc(F)cc1,i,i,i,i,i,i,nt
Cc1cc(Oc2ccc(N)cn2)cc(C)c1Cl,nt,i,i,i,i,i,nt
O=C(Nc1nnc(/N=C/c2ccco2)s1)c1ccc(F)cc1,i,i,i,i,i,i,nt
Cc1ccc(-c2nn(-c3ccccc3)cc2/C=N/NC(=O)c2ccncc2)o1,i,i,i,i,i,i,nt
Cc1ccc2nc(-c3ccc(Br)cc3)cc(C(=O)NCC3CCCO3)c2c1 (stereo not drawn),i,nt,i,nt,nt,nt,nt
CCOC(=O)c1sc2nc(N3CCOCC3)c3c(c2c1N)CC(C(C)C)OC3 (stereo not drawn),i,i,i,i,i,i,nt
Cc1cc(C(=O)COc2cccc([N+](=O)[O-])c2)c(C)n1C1CC1,i,i,i,i,nt,i,nt
O=C(Nc1ccccc1NC(=O)c1csnn1)c1csnn1,i,i,i,i,i,i,nt
Cc1ccccc1NCCC(=O)Nc1ccc(F)cc1,i,i,nt,i,i,i,nt
O=c1[nH]c(CN2CCN(c3ccc(O)cc3)CC2)nc2scc(-c3ccc(Cl)cc3)c12,i,i,i,i,i,59.6,i
Cc1cn([C@H]2C[C@H](O)[C@@H](/C=C/C(=O)NCCc3cccnc3)O2)c(=O)[nH]c1=O,i,nt,nt,nt,nt,nt,nt
CCOC(=O)c1ccc(NC(=O)CC2C(=O)N(c3cccc(OC)c3)C(=O)N2CCOC)cc1 (stereo not drawn),i,i,i,i,i,i,nt
SMILES,Shn3 3UTR inh,697 NFkB inh,TAG inh,Gli-Sufu block,aSyn UTR inh,Jurkat NFkB inh,Jurkat NFkB conf
CC(C)c1ccc(NC(=O)c2csnn2)cc1,i,i,nt,i,i,i,i
Cn1c(SCC(=O)N2CCCC2)nc2ccccc21,i,i,i,i,i,i,nt
CCOC(=O)Cc1csc(SCc2nc3sc4c(c3c(=O)[nH]2)CCC4)n1,i,i,i,i,nt,i,nt
CC(C)NC(=O)c1ccc(-c2cccc(C(F)(F)F)c2)o1,i,i,i,i,i,i,nt
CCOC(=O)c1c2c(n(C)c1C)C(=O)C(=O)c1ccc(Br)cc1-2,94,i,i,i,110,52,i
CCOC(=O)Cc1[nH]nc2c1C(c1cccc(OC)c1OC)C(C#N)=C(N)O2 (stereo not drawn),i,i,i,i,i,i,nt
